# Screens deposited in PubChem by several laboratories.
# Most compounds without a hit are left out; they make up all but 22% or so of the library.
# F-actin modifier – modifiers of F-actin cytoskeleton organization, primary screen, imaging, HUVEC, phalloidin staining, high-content imaging; 91,000 tested, 0.18% active; AID 836, 2007; HUVEC TNFa F-actin phalloidin imaging; inhibition, % at 2 µM;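 active means inhibition above the batch mean plus 3 SD and confirmed as a hit by visual image inspection, cut at about 30% in these data, passing the limit was not always enough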
# CYP2C19 activ – human CYP2C19 activators, primary screen, biochemical, luminescence; activation factor at 5 µM; Cytochrome P450 2C19 (Homo sapiens), P33261; 96,000 tested, under 10 active; recombinant CYP2C19, luciferin-H EGE luminescence; hits give high values; 0 = fully inhibited enzyme, 1 = untreated enzyme;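 active means activation factor of at least 2 at 5 µM in the primary screen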
# CYP2C19 inh – blockers of cytochrome P450 2C19 activity – biochemical, luminescence, ADME assay, primary screen; CYP2C19 Supersomes, luciferin-H EGE luminescence, 30 min; inhibition, % at 5 µM; 96,000 tested, 21% active; AID 778, 2007;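 active means CYP2C19 inhibition above a set limit at 5 µM in the primary screen, cut at about 50% in these data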
# E-sel TNF inh – E-selectin induction blockers in HUVEC – imaging, immunofluorescence, high content, primary screen. HUVEC TNFa-induced E-selectin immunofluorescence. inhibition, % at 2 µM. 120,000 tested, 0.71% active. AID 1246, 2008;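 active means inhibition above the batch mean plus 3 SD, and confirmed as a hit on visual image review, cut at about 43% in these data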
# CYP2C9 activ – human CYP2C9 activators, primary screen, biochemical, luminescence. activation factor at 5 µM. recombinant CYP2C9, luciferin-H conversion; hits give high values; factor 1 = untreated enzyme, 0 = blocked. 96,000 tested, 1.4% active;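 active means activation factor of 2 or more for CYP2C9 at a 5 µM dose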
# Target sequence (P11712 whole entry, looked up): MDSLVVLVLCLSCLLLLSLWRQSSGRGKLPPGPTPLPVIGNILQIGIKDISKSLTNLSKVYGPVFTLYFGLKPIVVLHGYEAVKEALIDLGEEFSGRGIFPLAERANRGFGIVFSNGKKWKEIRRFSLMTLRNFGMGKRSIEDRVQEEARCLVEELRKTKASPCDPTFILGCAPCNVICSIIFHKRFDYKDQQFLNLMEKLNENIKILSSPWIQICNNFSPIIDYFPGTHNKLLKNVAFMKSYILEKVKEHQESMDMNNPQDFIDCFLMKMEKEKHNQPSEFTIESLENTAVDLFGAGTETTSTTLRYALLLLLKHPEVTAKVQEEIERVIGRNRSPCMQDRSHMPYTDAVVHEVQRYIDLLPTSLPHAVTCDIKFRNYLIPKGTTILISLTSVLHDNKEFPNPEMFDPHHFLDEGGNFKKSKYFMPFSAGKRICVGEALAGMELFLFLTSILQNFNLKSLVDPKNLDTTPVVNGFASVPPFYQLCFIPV
# CYP2C9 inhib – blockers of cytochrome P450 2C9 activity – biochemical, luminescence, ADME assay, primary screen; P11712; CYP2C9 Supersomes, luciferin-H conversion; inhibition, % at 5 µM; AID 777, 2007; 96,000 tested, 20% active;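 active means blocking of liver enzyme CYP2C9 beyond about 50% at 5 µM, limit read from the data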
# Hits are given with their value; - = inactive; . = not tested or not shown.
SMILES,F-actin modifier,CYP2C19 activ,CYP2C19 inh,E-sel TNF inh,CYP2C9 activ,CYP2C9 inhib
COc1ccc(CCNC(=O)c2[nH]c(C)c(C(C)=O)c2C)cc1,-,-,50,-,-,73
COC(=O)C1=C(N)Oc2cc(C)[nH]c(=O)c2C1c1ccncc1 (stereo not given),-,-,-,-,-,51
O=C(Cc1ccccc1)N1CCCC1c1ccccc1 (stereo not given),-,-,79,-,-,-
Cc1cccc(C)c1OCC(O)CN1CCC(CN2C(=O)c3cccc4cccc(c34)C2=O)CC1 (stereo not given),-,-,55,-,-,58
COc1cc(C(=O)Nc2nc(-c3cccs3)cs2)cc(OC)c1OC,-,-,-,-,-,-
CC(=O)c1cccc(OCC(=O)c2cc(C)n(-c3cc(C)on3)c2C)c1,-,-,86.4,-,-,78.5
CCc1nc(N[C@@H](CC(C)C)C(=O)O)c2oc3ccccc3c2n1,-,-,-,-,-,-
CC(C)(C)CC(=O)NCc1ccc(F)cc1,-,-,53,-,-,-
COCCn1c(-c2cccs2)nc2c(c(=O)c3ccccc3n2C)c1=O,-,-,-,-,-,-
COc1ccc(CN(CCO)CCO)cc1[N+](=O)[O-],.,.,.,-,.,.
CN1C/C(=N\S(=O)(=O)c2ccccc2)N(C)C1=O,.,.,.,-,.,.
CCN(CC(=O)Nc1ccc2c(c1)OCCO2)Cc1cc(=O)oc2c(C)c(C)ccc12,-,-,91.8,-,-,83.9
C=CCNC(=O)c1onc(CSc2ccccc2F)c1C(=O)O,-,-,-,-,-,-
Cc1ccsc1C(=O)OCc1nc2ccccc2c(=O)[nH]1,-,-,72.0,-,-,87.1
CCOC(=O)C1=C(OCc2ccc(Cl)cc2)C2C=C(C)C=CC2N=C1 (stereo not given),-,-,-,-,-,-
C=CCNC(=O)c1onc(CSc2ccc(OC)cc2)c1C(=O)O,-,-,-,-,-,52
Cc1cc(C)cc(N(CC(=O)Nc2ccc(-c3nc4ccc(C)cc4s3)cc2)S(C)(=O)=O)c1,.,.,.,-,.,.
CCn1c(C(O)c2cccc(OC)c2OC)nc2ccccc21 (stereo not given),-,-,87,-,-,-
Fc1ccc(NC(=S)N2CCCC2)cc1,-,.,.,-,.,.
COc1ccc(-c2nc3cc(NC(=O)Cc4ccc(OC)c(OC)c4)ccc3o2)cc1,.,-,57.0,-,-,55.3
COc1ccc(CC(=O)Nc2cccc(-c3nnc(-c4ccc(C)cc4)o3)c2)cc1OC,.,.,.,-,.,.
CC1CCc2nc(NC(=O)CN3CCN(c4ccc(F)cc4)CC3)sc2C1 (stereo not given),-,-,-,-,-,-
Cc1noc(C)c1COC(=O)c1cc(F)c(F)cc1Cl,-,-,76.8,-,-,55.0
CCOC(=O)C(NC(=O)CC)C(O)c1cccc([N+](=O)[O-])c1 (stereo not given),-,-,-,.,-,-
COc1ccccc1N1CCN(S(=O)(=O)c2ccccc2F)CC1,-,-,64,-,-,64
SMILES,F-actin modifier,CYP2C19 activ,CYP2C19 inh,E-sel TNF inh,CYP2C9 activ,CYP2C9 inhib
COc1ccc(CCNC(=O)Cn2cc(C(F)(F)F)cc(Cl)c2=O)cc1,.,.,.,-,.,.
CC1CCN(C(=O)COC(=O)c2cc(Cl)cc(Cl)c2N)CC1,-,-,-,-,2.3,-
CCc1nc(OCc2ccccc2)c2sc3nc4c(cc3c2n1)COC(C)(C)C4,-,-,-,-,-,-
O=C(NCCNC(=O)C(F)(F)F)c1ccncc1,.,-,-,.,-,-
O=C(Nc1ccccc1C(=O)NCc1cccnc1)c1ccco1,-,-,78.3,-,-,53.6
Clc1cccc(CSc2nc3ccncc3[nH]2)c1,-,-,100,-,-,76
CN(C)S(=O)(=O)c1cccc(-c2nn(-c3ccccc3)cc2/C=C(\C#N)c2nc3ccccc3[nH]2)c1,.,.,.,-,.,.
COc1ccc2nc(SCC(=O)NC(C)(C)C)[nH]c2c1,-,-,84.6,.,-,66.0
Cc1nnc(N2C(=O)c3cccc4cccc(c34)C2=O)s1,-,-,-,-,-,-
O=C(OCC(=O)N1CCN(C(=O)c2ccco2)CC1)c1ccc(S(=O)(=O)N2CCCCC2)cc1,-,-,-,-,-,60
O=C(NC1CCCCC1)NC1CCN(S(=O)(=O)c2ccc3c(c2)OCCO3)CC1,-,-,-,-,-,-
COc1ccc(/C=C2\SC(=O)N(CCNC(=O)Cn3cnnn3)C2=O)cc1,-,-,54,-,-,70
O=C(c1cccnc1)N1CCN(Cc2ccc3c(c2)OCO3)CC1,-,-,-,-,-,-
Cc1ccc(C(=O)CC2(O)C(=O)N(C)c3ccc(Br)cc32)c(C)c1 (stereo not given),-,-,62.5,.,-,55.1
CCC(C(=O)NCc1ccc(F)cc1)N(Cc1ccco1)C(=O)c1snc(C(N)=O)c1N (stereo not given),-,-,58,.,-,50
COc1cccc2c(=O)c3cccc(N)c3[nH]c12,.,.,.,-,.,.
CCN(CC)S(=O)(=O)c1cccc(-c2nnc(SCCOc3ccc(Cl)cc3)o2)c1,-,-,61,-,2,-
COCc1cc(C)nc(OCC(=O)N/N=C/c2cc(C)n(-c3c(C)cccc3C)c2C)c1C#N,-,-,-,-,-,83
O=C(Oc1cccc(-n2cnnn2)c1)c1ccccc1,.,.,.,-,.,.
COc1ccc2c(c1)-c1c(ssc1=S)C(C)(C)N2,-,.,.,-,.,.
COC(=O)c1nc(NC(=O)C(C)(C)C)n[nH]1,-,-,-,-,-,-
Cc1ccc(NC(=O)NCc2ccc3c(c2)OCO3)cc1,-,-,51,-,-,-
CC1CCC2C(=O)N(c3ccc(NC4CCCCC4)c([N+](=O)[O-])c3)C(=O)C2C1 (stereo not given),.,.,.,-,.,.
CCOc1ccc(CCNC(=O)C2CCN(c3nn4c(=O)cc(C)nc4s3)CC2)cc1,.,-,-,.,-,65
COC(=O)C(CC(C)C)NC(=O)c1cc(OC)c(OC)c(OC)c1 (stereo not given),.,-,-,-,-,-
CCS(=O)(=O)Nc1ccc(C(=O)CC2(O)C(=O)Nc3ccc(Br)cc32)cc1 (stereo not given),-,-,-,.,-,-
COc1cc(C(=O)N2CCC(O)(c3ccccc3)CC2)cc(OC)c1OC,-,-,66,.,-,79
CC(C)CC(C(=O)NC1CCCC1)N(Cc1cccs1)C(=O)c1snc(C(N)=O)c1N (stereo not given),-,.,.,-,.,.
O=C(CSc1nnc(-c2ccco2)n1-c1ccccc1)N1CCOCC1,-,-,-,-,-,-
c1ccc(CNc2nc3ccccc3[nH]2)cc1,-,-,-,.,-,-
